Out of some 310,000 compounds screened, about 14,000 (4.5%) showed an effect of 50% or more. The effect is printed as a negative number. The sample holds strong results, similar compounds and a random draw of the others, so the mix is not that of the screen.
Molecular target: human ether-à-go-go-related gene (hERG) potassium channel (human, UniProt Q12809)
Assay: primary screen, population patch clamp on CHO cells stably expressing hERG; higher = less effect of the substance
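Also: peak tail current of the secondary pulse compared with the same well before compound.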

Sequence of human ether-à-go-go-related gene (hERG) potassium channel (Q12809 whole entry, looked up): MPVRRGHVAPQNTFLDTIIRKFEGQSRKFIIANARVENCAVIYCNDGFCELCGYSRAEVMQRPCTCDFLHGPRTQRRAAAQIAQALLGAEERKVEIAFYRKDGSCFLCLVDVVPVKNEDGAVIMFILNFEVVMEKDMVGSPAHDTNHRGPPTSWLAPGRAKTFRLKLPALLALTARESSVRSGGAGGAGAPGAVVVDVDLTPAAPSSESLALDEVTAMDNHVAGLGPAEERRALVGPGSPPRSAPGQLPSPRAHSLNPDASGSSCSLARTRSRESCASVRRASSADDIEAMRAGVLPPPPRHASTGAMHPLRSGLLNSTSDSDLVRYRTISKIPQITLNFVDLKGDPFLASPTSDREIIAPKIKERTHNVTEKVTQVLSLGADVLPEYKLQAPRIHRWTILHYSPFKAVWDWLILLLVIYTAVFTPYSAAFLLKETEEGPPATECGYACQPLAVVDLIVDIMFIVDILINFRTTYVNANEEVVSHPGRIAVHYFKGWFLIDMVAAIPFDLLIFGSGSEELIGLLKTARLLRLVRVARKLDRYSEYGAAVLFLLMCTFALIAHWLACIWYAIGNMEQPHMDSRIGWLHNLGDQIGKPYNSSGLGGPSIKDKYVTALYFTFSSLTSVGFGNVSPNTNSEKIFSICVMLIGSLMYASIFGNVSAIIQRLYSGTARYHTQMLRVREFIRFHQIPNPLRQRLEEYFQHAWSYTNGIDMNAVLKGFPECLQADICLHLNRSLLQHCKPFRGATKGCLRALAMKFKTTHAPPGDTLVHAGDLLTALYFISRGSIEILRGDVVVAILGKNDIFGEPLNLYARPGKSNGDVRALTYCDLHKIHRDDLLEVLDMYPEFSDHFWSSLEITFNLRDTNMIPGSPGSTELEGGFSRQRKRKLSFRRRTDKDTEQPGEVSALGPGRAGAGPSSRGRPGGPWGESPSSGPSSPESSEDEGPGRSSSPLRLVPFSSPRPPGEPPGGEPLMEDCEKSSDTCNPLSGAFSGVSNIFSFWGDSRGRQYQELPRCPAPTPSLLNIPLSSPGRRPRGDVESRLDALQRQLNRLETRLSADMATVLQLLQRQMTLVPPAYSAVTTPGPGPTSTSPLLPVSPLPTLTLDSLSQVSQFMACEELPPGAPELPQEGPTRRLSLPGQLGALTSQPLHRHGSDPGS

Row | Compound | hERG current change (%, negative = inhibition) at 10uM [%]
1 | CCOC(=O)c1c(NC(C)=O)sc2c(OCC(O)CN(CC)CC)c(Br)ccc12 (stereo not shown) | -51.3
2 | COc1ccc(/C=N/NC(=O)c2cccnc2)cc1CN1CCc2ccccc2C1 | -17.9
3 | O=C(c1ccc(F)cc1)N1CCC(c2ccccc2)C1 (stereo not shown) | 2.75
4 | CN1CCN(c2oc(Cc3cccc4ccccc34)nc2C#N)CC1 | -9.75
5 | CN1CCN(CC(O)COc2ccc(Cl)cc2)CC1.Cl (stereo not shown) | -12.5
6 | Cc1cc(C=C2C(=O)c3ccccc3C2=O)c(C)n1-c1ccccc1 | 7.13
7 | Cc1ccc(S(=O)(=O)c2cc3c(=O)n4ccccc4nc3n(Cc3ccco3)c2=N)cc1C | -4.4
8 | CCOC(=O)CSc1cc(C(F)(F)F)nc(-c2ccccn2)n1 | -31.5
9 | O=C(c1ccc2c(c1)OCO2)C1CCCN(Cc2ccccn2)C1 (stereo not shown) | -30.9
10 | COc1ccc(CNC(=O)[C@@H](NC(=O)C2CCN(C(=O)[C@@H]3CCCN3C(=O)OC(C)(C)C)CC2)C(C)C)cc1 | -9.4
11 | N/C(Cc1nc(-c2ccc(F)cc2)cs1)=N\O | 13.7
12 | Cc1cccc(OCCC(=O)Nc2ccc(N3CCOCC3)cc2N2CCOCC2)c1 | -19.7
13 | Cc1ccc(-n2cnc3c(sc4nccc(N(C)C)c43)c2=O)cc1 | -16.4
14 | COc1ccc(C(CC(=O)N2CCN(c3ccccc3)CC2)c2c(OC)cc(OC)c3ccc(=O)oc23)cc1 (stereo not shown) | 1.88
15 | C=CCn1c(CCNC(=O)c2cccs2)nnc1SCC(=O)c1ccc(Br)cc1 | -67.1
16 | COc1cc(O)c(C(CCN2CCCC2)c2ccc(N(C)C)cc2)c(OC)c1 (stereo not shown) | -10
17 | CSc1nc(N(C)NC(=O)c2ccc(Cl)cc2)c2ccccc2n1 | 2.16
18 | CC(=O)N1CCC(N(CCN2CCOCC2)C(=S)Nc2c(C)cccc2C)CC1 | 8.51
19 | Cc1c(C(=O)NCCSCc2ccco2)cccc1[N+](=O)[O-] | -5.94
20 | CC1=C(C(=O)N2CCOCC2)C(c2c(C)cc(C)cc2C)NC(=S)N1 (stereo not shown) | 10.5
21 | O=S(=O)(c1ccc(Oc2ccccc2)cc1)N1CCOCC1 | 0.463
22 | Cc1c(C)c2ccc(O[C@@H]3O[C@H](CO)[C@@H](O)[C@H](O)[C@H]3O)c(C)c2oc1=O | 11.7

Row | Compound | hERG current change (%, negative = inhibition) at 10uM [%]
23 | COc1ccc(/C=C/C(=O)Nc2cc(S(=O)(=O)N3CCCCC3)ccc2N2CCCCC2)cc1OC | 4.11
24 | COc1ccc(CCNC(=O)c2cc3c(=O)n4ccccc4nc3n(CCCN3CCOCC3)c2=N)cc1 | -79
25 | COc1cc(C)c(NC(=S)Nc2cccc(Cl)c2)cc1OC | 6.72
26 | OCCC1CN(Cc2ccc3c(c2)CCO3)CCN1C1CCCC1 (stereo not shown) | -12.7
27 | O=[N+]([O-])c1ccccc1S(=O)(=O)N(CC(O)CN1CCCCC1)c1ccccc1 (stereo not shown) | -29.9
28 | CC(=O)OCCn1c(C)[n+](CCOC(C)=O)c2cc(Cl)c(Cl)cc21.[I-] | 14.7
29 | O=C(NN1C(=O)C2C3c4ccccc4C(c4ccccc43)C2C1=O)c1ccc(Cl)cc1 (stereo not shown) | -8.19
30 | N#Cc1nc(-c2ccc([N+](=O)[O-])cc2)oc1N1CCCCC1 | 14.5
31 | O=C(COC(=O)CNC(=O)c1ccco1)Nc1ccccc1OC(F)F | 11.6
32 | O=C(CN1CCN(Cc2ccccc2)C1=O)NCc1cccs1 | 1.2
33 | CCOCC(=O)Nc1ccccc1C(=O)N1CCOCC1 | -0.166
34 | COc1ccc(CCN(C)CC(O)c2ccccc2)cc1OC.O=C(O)C(=O)O (stereo not shown) | -32.2
35 | O=C1N(Cc2cccc(Cl)c2)C[C@@H]2C[C@@H](c3ccccn3)N3CCC[C@@]123 | -18.5
36 | CCC(=O)NC(c1cc(Cl)c2ccccc2c1O)C1CC1 (stereo not shown) | 14.5
37 | S=c1[nH]nc(-c2cc(-c3ccsc3)n[nH]2)n1-c1cccc2ccccc12 | -12.6
38 | COc1ccc(CC(=O)Nc2c(C(=O)N3CCN(c4ccccc4)CC3)oc3ccccc23)cc1OC | -32.4
39 | COc1ccc(C(CCNCc2ccc(OC(C)C)cc2)c2ccccc2OC)cc1 (stereo not shown) | -76
40 | O=C(CSc1nc2ccccc2c(=O)n1Cc1ccco1)N1CCCC1 | -77.1
41 | CCOC(=O)CNC(=O)N1CCCC(C(=O)c2cc(C)c(OC)c(C)c2)C1 (stereo not shown) | 9.16
42 | CCOc1ccc(C(c2nnnn2Cc2ccccc2)N2CCN(C(=O)c3ccco3)CC2)cc1.Cl (stereo not shown) | -57
43 | CCOc1ccccc1CN1CCC(n2nccc2NC(=O)CCCc2ccccc2)CC1 | -83.7
44 | COc1cccc(SCc2noc(C(=O)NCC3CCCO3)c2C(=O)O)c1 (stereo not shown) | 11.9

Row | Compound | hERG current change (%, negative = inhibition) at 10uM [%]
45 | Cn1c(-c2ccc(N)cc2)nc2ccccc21 | -3.42
46 | Cc1ccccc1NC(=O)CN1CCC(n2nnc3ccccc32)CC1 | -38.8
47 | CN(C)S(=O)(=O)c1ccc(N/C=C(\[N+](=O)[O-])S(=O)(=O)c2ccccc2)cc1 | 15.2
48 | CCn1c(SCC(=O)Nc2nccs2)nnc1-c1ccco1 | -10.7
49 | Cn1c(CCN2CCN(c3ccccn3)CC2)nc2cc(NS(=O)(=O)c3ccc(Cl)cc3)ccc21 | -84.3
50 | COC(C(=O)N/N=C(\C)c1ccc(C(C)(C)C)cc1)c1ccccc1 (stereo not shown) | 13.1
51 | Cc1ccc(N(CC(=O)NC2CCCCC2)C(=O)c2ccc(C)s2)cc1 | -11.2
52 | CN1CCN(S(=O)(=O)c2cccc([N+](=O)[O-])c2)CC1 | 18.7
53 | CCN(CC)c1ccc(CN2CC=C(c3ccc(F)cc3)CC2)cc1 | -78.4
54 | O=C(NCc1ccco1)C1CCN(S(=O)(=O)c2ccc(-n3cnnn3)cc2)CC1 | -70.5
55 | CC(=O)N1CCN(C(=O)COC(=O)COc2ccc(C#N)cc2)CC1 | 4.54
56 | CCN1CCN(c2cc(C)c3cc(NC(=O)CCC(=O)Nc4ccc(OC)c(OC)c4)ccc3n2)CC1 | 4.85
57 | O=C(OCC(O)COc1ccccc1)c1ccc([N+](=O)[O-])cc1 (stereo not shown) | -7.79
58 | Cc1cc(C)n2nc(C(=O)OC(C)C(=O)c3ccccc3)nc2n1 (stereo not shown) | 17.9
59 | CCOc1cc(/C=C(\C#N)C(N)=O)ccc1OCc1c(C)no[n+]1[O-] | -0.204
60 | COc1ccc(NC(=O)c2ccc(COc3ccccc3Br)o2)c(OC)c1 | 10.5
61 | CCN(CC)C(=O)Cn1cc(S(=O)(=O)CC(=O)Nc2ccc3c(c2)OCCO3)c2ccccc21 | -9.47
62 | COc1ccccc1-n1cc2ccc([N+](=O)[O-])cc2n1 | 8.8
63 | COc1ccc(N(C)S(=O)(=O)c2cccc(C(=O)NC3CCCC3)c2)cc1 | -9.64
64 | COc1cccc(CCC(=O)N2CCC(n3nccc3NC(=O)C3CCOC3)CC2)c1 (stereo not shown) | 14.9
65 | O=C1c2ccccc2C(=O)N1OCc1ccccc1[N+](=O)[O-] | 23.7
66 | COCCCNC(=O)CSc1nc2cc(C(=O)NCCOC)ccc2c(=O)n1Cc1ccc2c(c1)OCO2 | -4.37

Row | Compound | hERG current change (%, negative = inhibition) at 10uM [%]
67 | NNC(=O)Cn1c(COc2ccc(Cl)cc2)nc2ccccc21 | -9.34
68 | O=C(Nc1cccc(S(=O)(=O)N2CCOCC2)c1)c1ccc2c(=O)n3c(nc2c1)CCCCC3 | -73.3
69 | Br.CC(C)CC1CC(C)(c2csc(NNC(=O)c3ccccc3)n2)OC1=O (stereo not shown) | -74.5
70 | O=S(=O)(NCCCSc1ccccc1)c1ccccc1F | -79.6
71 | O=C(CN1CCN(Cc2ccc(Cl)cc2)CC1)N/N=C/c1ccccc1F | -68.7
72 | CCOc1ccc(/C(O)=C2/C(=O)C(=O)N(CC3CCCO3)C2c2ccco2)cc1 (stereo not shown) | 14.2
73 | O=C(NCCO)/C(=C/c1cccc([N+](=O)[O-])c1)NC(=O)c1ccco1 | 26.5
74 | Oc1cccc(Nc2nc(N3CCOCC3)nc(N3CCOCC3)n2)c1 | 8.76
75 | Cc1ccccc1CN(c1ccc(C(=O)Nc2cccnc2)cc1)S(C)(=O)=O | -9.59
76 | Cc1nnc(NC(=O)CSc2nnc(CNC(=O)c3ccc(S(=O)(=O)N(C)C)cc3)o2)s1 | 22.6
77 | CCC(=O)N(CCc1ccccc1)Cc1cc2cccc(C)c2[nH]c1=O | -14.4
78 | OCC1CCN(Cc2cn(Cc3ccccc3)nc2-c2cc3ccccc3o2)CC1 | -67
79 | CC(C)CCN1CCN(Cc2cccc3nonc23)CC1CCO (stereo not shown) | -16.7
80 | Cc1ccc(C(=O)C[n+]2ccc(Cc3ccccc3)cc2)cc1.[Cl-] | -73.6
81 | C=CCn1cnc2scc(-c3ccc(C)cc3)c2c1=O | -10.4
82 | O=C(c1ccc(F)c(S(=O)(=O)N2CCOCC2)c1)N1CCN(c2ccc(F)cc2)CC1 | -60.5
83 | CCN(C(=O)COC(=O)CCC(=O)c1cccs1)c1c(N)n(Cc2ccccc2)c(=O)[nH]c1=O | -4.97
84 | CN1CCN(CC(=O)N/N=C\c2c[nH]c3ccccc23)CC1 | 16.2
85 | O=C(CNC(=O)c1ccccc1Cl)NC1CCN(Cc2ccccc2)CC1 | 13.1
86 | CCN(CC)CCn1c(N)c(S(=O)(=O)c2ccccc2)c2nc3ccccc3nc21 | -49.4
87 | COc1ccc(C(CNCC(O)COc2c(C)ccc(C)c2C)N(C)C)cc1 (stereo not shown) | -44.1
88 | CN1C[C@@H]2C(c3ccc(C(F)(F)F)cc3)C3(c4ccccc4)CC2(C3)[C@H]1c1ccccc1 (stereo partly shown) | -1.14

— paper PMC4336329 (PLoS ONE, 2015)
